This note sets out measurements from PubChem BioAssay (NCI).

The panel holds about 79,000 compounds, 15% with a hit somewhere; the sample as a whole holds those more often. A number with no mark means an inactive call. Calls of active or inactive are those of the source. Cut-off read from the data, not from the text of the source: active = growth inhibition above about 70%; inactive = the rest.

A short description of the first assay: NCI Yeast Anticancer Drug Screen. Data for the bub3 strain (AID 167). The following applies: S. cerevisiae bub3 mutant strain, at 50.0 µM, stronger effect = higher value. A digest of the protocol: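 Readout: yeast growth inhibition, expressed relative to vehicle-only wells. The test organism is a mutant strain from a panel with lesions in DNA repair or checkpoint genes.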
As to `Cn1nnnc1NN(c1nnnn1C)C1C=CCC=C1`, the growth inhibition was 1.95%.

For `CN(C(=O)/C=C/c1ccccc1)c1ccccc1`, the growth inhibition is 43.3%.

On to `O=C(O)C(Cc1ccc(O)cc1)NC(=O)C(CSC(c1ccccc1)(c1ccccc1)c1ccccc1)NC(c1ccccc1)(c1ccccc1)c1ccccc1` (stereo not given), for which the growth inhibition is -4.55%.

Regarding `O=P(Nc1cccc(Cl)c1)(Nc1cccc(Cl)c1)c1ccccc1`, the growth inhibition was 85.3% (active).

Regarding `S=c1nc[nH]c2nc[nH]c12`, the growth inhibition is 10.8%.

With `O=S(=O)(O)c1ccc2cc(O)ccc2c1`, the growth inhibition is 20.8%.

Turning to `CC(O)CCNC(c1ccccc1)C(O)c1ccccc1` (stereo not given), the growth inhibition was 14.6%.

For the compound `CCOCCC(O)CC` (stereo not given), the growth inhibition was 9.8%.

On to `CCSc1cc(=O)n(C)c(=O)n1C`, for which the growth inhibition is 5.25%.

Consider `COC(=O)C1CSCN1` (stereo not given), for which the growth inhibition is -3.5%.

As for `CN1C(=O)/C(=C2\SC(=O)N(CN3CCCCC3)C2=O)c2cc(Br)ccc21`, the growth inhibition was -2.45%.

Turning to `Cc1nn(C)c(C#N)c1[N+](=O)[O-]`, the growth inhibition is -16.2%.

Consider `CN(C)CCN1CCCN(C)CC1`, for which the growth inhibition is -25.3%.

As for `Nc1c(Cl)ncnc1Cl`, the growth inhibition is 19.7%.

Take `COC1=C(c2ccccc2)P(=O)(Cc2ccccc2)C2CCCC12` (stereo not given): the growth inhibition was 21.4%.

On to `CC(=O)c1ccc(Cl)c(Cl)c1`, for which the growth inhibition is 4.7%.

As to `CC(C)c1ccc(/C=N\N(C)C)cc1`, the growth inhibition is -2.9%.

`C[Si](C)(C)c1ccc(-c2ccccc2)cc1`: the growth inhibition was 22.5%.

In the case of `CCCNCCC(=O)Nc1ccccc1C(=O)OCC`, the growth inhibition is 29.3%.

Regarding `N#Cc1c(Br)n(C2OC(CO)C(O)C2O)c2ncncc12` (stereo not given), the growth inhibition was 4.7%.

Consider `CC(C)(C)c1ccc2c(c1)CNCCNCCNCc1cc(C(C)(C)C)ccc1OCC1(CO2)COc2ccc(C(C)(C)C)cc2CNCCNCCNCc2cc(C(C)(C)C)ccc2OC1`, for which the growth inhibition is 92.2% (active).

As to `COC(=O)c1c2c(cc3c1CC1(Cc4cc5c(c(C=O)c4C1)CCC5)C3)CCC2` (stereo not given), the growth inhibition was 14.4%.

Regarding `CC(=O)CC(=O)Nc1ccccc1[N+](=O)[O-]`, the growth inhibition was 7.05%.

In the case of `O=C1c2ccccc2CN1c1ccccc1`, the growth inhibition was -7.5%.

For `O=C(c1ccccc1)C1(Br)CCCCC1`, the growth inhibition is 15%.

In the case of `COc1ccc(S(=O)(=O)N/N=C/c2cc(I)cc([N+](=O)[O-])c2O)cc1OC`, the growth inhibition is -3.75%.

For the compound `O=c1[nH]c(/C=C(\O)c2ccncc2)nc2ccccc12`, the growth inhibition was -9%.

On to `COC(=O)c1c2c(C)ccc(C)c2nc2c(C)ccc(C)c12`, for which the growth inhibition is 22.7%.

In the case of `COC(=O)C1C(O)CCC2CN3CCc4c([nH]c5cccc(OC)c45)C3CC21` (stereo not given), the growth inhibition is 2%.

Turning to `N=C(N)SCCC(=O)CCSC(=N)N`, the growth inhibition is 15.6%.

With `CN1c2ccccc2S(=O)(=O)n2c(COc3ccc(Cl)cc3)nnc21`, the growth inhibition is 3.05%.

As to `C=C(Br)CNC(=O)c1ccccc1`, the growth inhibition is 21.4%.

Take `CSc1ccc(NC(=O)Nc2ccc(Nc3ccccc3)cc2)cc1`: the growth inhibition is 14.2%.

As for `O=S(=O)(O)c1cc(N=Nc2cc(S(=O)(=O)O)c3ccccc3c2O)ccc1/C=C/c1ccc(N=Nc2cc(S(=O)(=O)O)c3ccccc3c2O)cc1S(=O)(=O)O`, the growth inhibition was 45.9%.

As for `N#Cc1ccccc1OCCCCCCCCCCOc1ccccc1C#N`, the growth inhibition is -1%.

On to `N#CC(NCCCNC(C#N)c1ccccc1)c1ccccc1` (stereo not given), for which the growth inhibition was -3.9%.

On to `CCNCc1ccccc1`, for which the growth inhibition was -10.9%.

For `CCCCCCCCCCCCCCCCOc1ccc(C2=NCC(C)S2)c(C)c1` (stereo not given), the growth inhibition was -1.6%.

`CN(C)/N=C1/CCCCC1C(O)(c1ccccc1)c1ccccc1` (stereo not given): the growth inhibition is -58.8%.

As to `O=c1/c(=C/c2ccco2)sc2nc3ccccc3n12`, the growth inhibition was 30.1%.

The nature of the next assay: NCI Yeast Anticancer Drug Screen. Data for the mlh1 rad18 strain (AID 175). The following applies: S. cerevisiae mlh1 rad18 strain growth inhibition; at 50.0 µM; stronger effect = higher value. In short, it runs like this: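 A repair-deficient yeast strain is exposed to test compound, and growth is scored relative to vehicle-treated controls.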
Turning to `Cn1nnnc1NN(c1nnnn1C)C1C=CCC=C1`, the growth inhibition is -10.7%.

In the case of `CN(C(=O)/C=C/c1ccccc1)c1ccccc1`, the growth inhibition was 32.4%.

As for `O=C(O)C(Cc1ccc(O)cc1)NC(=O)C(CSC(c1ccccc1)(c1ccccc1)c1ccccc1)NC(c1ccccc1)(c1ccccc1)c1ccccc1` (stereo not given), the growth inhibition is 23%.

Regarding `O=P(Nc1cccc(Cl)c1)(Nc1cccc(Cl)c1)c1ccccc1`, the growth inhibition is 95.8% (active).

As for `S=c1nc[nH]c2nc[nH]c12`, the growth inhibition was 20.1%.

With `O=S(=O)(O)c1ccc2cc(O)ccc2c1`, the growth inhibition was 28.4%.

Take `CC(O)CCNC(c1ccccc1)C(O)c1ccccc1` (stereo not given): the growth inhibition was -0.85%.

`CCOCCC(O)CC` (stereo not given): the growth inhibition was 14%.

For the compound `CCSc1cc(=O)n(C)c(=O)n1C`, the growth inhibition is -10.5%.

Turning to `COC(=O)C1CSCN1` (stereo not given), the growth inhibition is -12.8%.

For the compound `CN1C(=O)/C(=C2\SC(=O)N(CN3CCCCC3)C2=O)c2cc(Br)ccc21`, the growth inhibition is 18.1%.

As to `Cc1nn(C)c(C#N)c1[N+](=O)[O-]`, the growth inhibition is 0.8%.

For `CN(C)CCN1CCCN(C)CC1`, the growth inhibition is 5.4%.

Regarding `Nc1c(Cl)ncnc1Cl`, the growth inhibition is -39.7%.

In the case of `COC1=C(c2ccccc2)P(=O)(Cc2ccccc2)C2CCCC12` (stereo not given), the growth inhibition was -17.3%.

`CC(=O)c1ccc(Cl)c(Cl)c1`: the growth inhibition is -15.3%.

In the case of `CC(C)c1ccc(/C=N\N(C)C)cc1`, the growth inhibition was -1.75%.

On to `C[Si](C)(C)c1ccc(-c2ccccc2)cc1`, for which the growth inhibition is -18.4%.

Consider `CCCNCCC(=O)Nc1ccccc1C(=O)OCC`, for which the growth inhibition was -6.25%.

With `N#Cc1c(Br)n(C2OC(CO)C(O)C2O)c2ncncc12` (stereo not given), the growth inhibition is 2.7%.

For `CC(C)(C)c1ccc2c(c1)CNCCNCCNCc1cc(C(C)(C)C)ccc1OCC1(CO2)COc2ccc(C(C)(C)C)cc2CNCCNCCNCc2cc(C(C)(C)C)ccc2OC1`, the growth inhibition is 89.8% (active).

Regarding `COC(=O)c1c2c(cc3c1CC1(Cc4cc5c(c(C=O)c4C1)CCC5)C3)CCC2` (stereo not given), the growth inhibition was 4.8%.

For `CC(=O)CC(=O)Nc1ccccc1[N+](=O)[O-]`, the growth inhibition was -9.65%.

Regarding `O=C1c2ccccc2CN1c1ccccc1`, the growth inhibition was -2.7%.

In the case of `O=C(c1ccccc1)C1(Br)CCCCC1`, the growth inhibition was 15.9%.

In the case of `COc1ccc(S(=O)(=O)N/N=C/c2cc(I)cc([N+](=O)[O-])c2O)cc1OC`, the growth inhibition is 38%.

In the case of `O=c1[nH]c(/C=C(\O)c2ccncc2)nc2ccccc12`, the growth inhibition is -17.9%.

On to `COC(=O)c1c2c(C)ccc(C)c2nc2c(C)ccc(C)c12`, for which the growth inhibition is -41%.

With `COC(=O)C1C(O)CCC2CN3CCc4c([nH]c5cccc(OC)c45)C3CC21` (stereo not given), the growth inhibition was -78.7%.

In the case of `N=C(N)SCCC(=O)CCSC(=N)N`, the growth inhibition is -2.75%.

`CN1c2ccccc2S(=O)(=O)n2c(COc3ccc(Cl)cc3)nnc21`: the growth inhibition was 2.6%.

As to `C=C(Br)CNC(=O)c1ccccc1`, the growth inhibition was 5.2%.

Regarding `CSc1ccc(NC(=O)Nc2ccc(Nc3ccccc3)cc2)cc1`, the growth inhibition is 23.3%.

For the compound `O=S(=O)(O)c1cc(N=Nc2cc(S(=O)(=O)O)c3ccccc3c2O)ccc1/C=C/c1ccc(N=Nc2cc(S(=O)(=O)O)c3ccccc3c2O)cc1S(=O)(=O)O`, the growth inhibition is 42.6%.

`N#Cc1ccccc1OCCCCCCCCCCOc1ccccc1C#N`: the growth inhibition was 3.8%.

On to `N#CC(NCCCNC(C#N)c1ccccc1)c1ccccc1` (stereo not given), for which the growth inhibition was -18.4%.

Consider `CCNCc1ccccc1`, for which the growth inhibition was -18.8%.

Take `CCCCCCCCCCCCCCCCOc1ccc(C2=NCC(C)S2)c(C)c1` (stereo not given): the growth inhibition was 38.1%.

In the case of `CN(C)/N=C1/CCCCC1C(O)(c1ccccc1)c1ccccc1` (stereo not given), the growth inhibition was -10.7%.

In the case of `O=c1/c(=C/c2ccco2)sc2nc3ccccc3n12`, the growth inhibition is 20.4%.
